Results filed as inconclusive are left out. The source made the active and inactive calls. Rule for the calls, unless noted: active = hit-call score of the fitted dose curve at least 0.9, where 1 is the maximum; inconclusive = response in the unintended direction; inactive = score below 0.9.
Experiments:
[1] = target: rat Monoamine Oxidase, MAO-B, Central (MAOBC), Maob (gene 25750) (UniProt P19643); assay: NVS_ENZ_rMAOBC: NovaScreen (NVS) Enzymatic Assay for rat Monoamine Oxidase, MAO-B, Central (MAOBC) (AID 2283238)
Procedure, shortened: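 Actives from a duplicate 25 uM screen went on to singleton concentration-response with a 50 uM maximum. Enzyme source was rat brain tissue MAO-B, assayed cell-free. Radiolabelled product was counted by scintillation 1.17 h post-dose, with signal loss relative to DMSO.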

[2] = target: rat Monoamine Oxidase, MAO-B, Peripheral (MAOBP), Maob (gene 25750) (UniProt P19643); assay: NVS_ENZ_rMAOBP: NovaScreen (NVS) Enzymatic Assay for rat Monoamine Oxidase, MAO-B, Peripheral (MAOBP) (AID 2283242)
[3] = target: Norway rat Vesicular Monoamine Transporter (VMAT2), neurotransmitter transporter, Slc18a2 (gene 25549) (UniProt Q01827); assay: NVS_TR_rVMAT2: NovaScreen (NVS) Transporter Assay for Norway rat Vesicular Monoamine Transporter (VMAT2), neurotransmitter transporter (AID 2283376);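 note: actives lower the bound radioligand signal below the DMSO level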
Procedure, shortened: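 Using rat forebrain membranes, specific radioligand binding to VMAT2 was measured by filtration and scintillation counting after 1 hour. Chemicals screened at 25 uM in duplicate, actives retested in concentration series, DMSO baseline.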

[4] = target: rat Oxytocin Receptor (OXT), Oxtr (gene 25342) (UniProt P70536); assay: NVS_GPCR_rOXT: NovaScreen (NVS) G Protein-Coupled Receptor Assay for rat Oxytocin Receptor (OXT) (AID 2283330)
Procedure, shortened: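 Binding to rat uterine membrane receptor was followed by scintillation counting of filter-trapped radioligand after 1 h. A 25 uM duplicate single-point screen preceded concentration series with a top of 50 uM. Signal loss was analysed relative to DMSO.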

[5] = test system: rat Monoamine Oxidase, MAO-A, Peripheral (MAOAP), gene 29253; assay: NVS_ENZ_rMAOAP: NovaScreen (NVS) Enzymatic Assay for rat Monoamine Oxidase, MAO-A, Peripheral (MAOAP) (AID 2283237)
Procedure, shortened: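 Scintillation counting tracked MAO-A activity in a cell-free rat liver mitochondrial membrane prep, read 1.17 hours after compound addition. Single-point duplicate testing at 25 uM preceded concentration-response follow-up; activity was fitted relative to DMSO.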

[6] = target: human Neonicotinoid receptor (NNR), CHRNA2 (gene 1135) (UniProt Q15822); assay: NVS_LGIC_hNNR_NBungSens: NovaScreen (NVS) Ligand-Gated Ion Channel Assay for human Neonicotinoid receptor (NNR) (AID 2283313)
Procedure, shortened: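 Compounds first screened in duplicate at 25 uM, then actives re-tested in single-replicate dose series up to 50 uM. Binding measured as displacement of specific radioligand from neuroblastoma membrane receptors after 2 h, scintillation read on filters.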

[7] = test system: rat Monoamine Oxidase, MAO-A, Central (MAOAC), gene 29253; assay: NVS_ENZ_rMAOAC: NovaScreen (NVS) Enzymatic Assay for rat Monoamine Oxidase, MAO-A, Central (MAOAC) (AID 2283243);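 note: potency refers to inhibition seen as signal drop below DMSO baseline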
Procedure, shortened: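 Enzyme from rat brain, cell-free radiodetection format. Counts taken at 1.5 h; activity fitted against DMSO baseline, loss of signal marking inhibition. Confirmatory concentration series followed the 25 uM duplicate screen.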

[8] = target: rat Neurotensin Receptor (NTS), Ntsr1 (gene 366274) (UniProt P20789); assay: NVS_GPCR_rNTS: NovaScreen (NVS) G Protein-Coupled Receptor Assay for rat Neurotensin Receptor (NTS) (AID 2283308)
Procedure, shortened: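 Single-point duplicates at 25 uM, then concentration series to 50 uM max for hits, measured radioligand displacement on rat forebrain membrane preparations. Bound label counted by filtration scintillation at 1 h; signal loss relative to DMSO fitted.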

[9] = target: bovine Estrogen Receptor (ER), ESR1 (gene 407238) (UniProt P49884); assay: NVS_NR_bER: NovaScreen (NVS) Nuclear Receptor Binding Assay for bovine Estrogen Receptor (ER) (AID 2283345);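 note: actives lower the bound radioligand count which means they displace the ER ligand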
Procedure, shortened: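 Cell-free radioligand binding with bovine uterine membrane extracts, read 18 hours after dosing by scintillation counting. Loss of signal versus DMSO baseline indicates displacement. Primary screen run in duplicate at 25 uM, actives followed in concentration series.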

[10] = target: Estrogen receptor (Homo sapiens) (UniProt P03372); assay: NVS_NR_hER: NovaScreen (NVS) Nuclear Receptor Binding Assay for human Estrogen Receptor (ER) (AID 2283348)
Procedure, shortened: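 Cell-free MCF7-derived ER preparation, specific radioligand displaced by test compound, read by scintillation counting 18 h post-dosing. Duplicate single-point 25 uM screen, then concentration-response confirmation; DMSO baseline.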

[11] = TOX21_p53_BLA_p2_viability: Viability Assessment in the Tox21 HCT-116 p53 Agonism Beta-lactamase Assay, Phase 2 (AID 2283591);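 note: compound exposure lasted 16 h at 37 °C; actives lower the ATP signal meaning cytotoxicity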
Procedure, shortened: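 Cytotoxicity readout: CellTiter-Glo ATP luminescence, 30 min at room temperature, after the beta-lactamase read. Cells were HCT116 exposed 16 h at 37C to compounds pin-transferred at 217-fold dilution from DMSO stocks.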

[12] = target: Cellular tumor antigen p53 (Homo sapiens) (UniProt P04637); assay: TOX21_p53_BLA_p2_ratio: Tox21 HCT-116 p53 Agonism Beta-lactamase Assay, Ratio, Phase 2 (AID 2283592)
Procedure, shortened: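 Ratio endpoint: beta-lactamase cleavage of CCF4-AM, blue (460 nm) over green (530 nm). HCT116 reporter line; 16 h treatment, 37C; substrate 2 h RT.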

[13] = TOX21_p53_BLA_p3_viability: Viability Assessment in the Tox21 HCT-116 p53 Agonism Beta-lactamase Assay, Phase 3 (AID 2283593);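 note: cells exposed to compound for 16 h before reading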
Procedure, shortened: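 Cellular ATP was quantified by CellTiter-Glo luminescence, read after 30 min at room temperature. Beforehand, HCT116 cells (4000/well) received compound 5 h post-seeding, 217-fold diluted from DMSO, then incubated 16 h at 37C.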

[14] = target: Cellular tumor antigen p53 (Homo sapiens) (UniProt P04637); assay: TOX21_p53_BLA_p3_ratio: Tox21 HCT-116 p53 Agonism Beta-lactamase Assay, Ratio, Phase 3 (AID 2283596)
Procedure, shortened: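 Cells were seeded at 4000/well, rested 5 h at 37C, then dosed with DMSO compound solutions (217-fold dilution) for 16 h. CCF4-AM substrate was loaded for 2 h at room temperature, and the 460/530 nm emission ratio was fitted for gain of signal versus DMSO.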

[15] = TOX21_p53_BLA_p4_viability: Viability Assessment in the Tox21 HCT-116 p53 Agonism Beta-lactamase Assay, Phase 4 (AID 2283597);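 note: hits lower the luminescence signal meaning cytotoxicity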
Procedure, shortened: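 Cytotoxicity was inferred from loss of CellTiter-Glo luminescence. HCT116 cells had been dosed with compounds after 5 h plating, incubated 16 h at 37C and 5% CO2, and exposed to the CCF4-AM substrate for 2 h.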

[16] = target: Cellular tumor antigen p53 (Homo sapiens) (UniProt P04637); assay: TOX21_p53_BLA_p5_ratio: Tox21 HCT-116 p53 Agonism Beta-lactamase Assay, Ratio, Phase 5 (AID 2283599)
Procedure, shortened: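 Beta-lactamase reporter ratio (blue 460 nm over green 530 nm, 405 nm excitation) after 2 h CCF4-AM loading, in HCT-116 cells exposed 16 h at 37 C to compounds pinned at 217-fold dilution. Increases relative to DMSO baseline scored.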

[17] = TOX21_p53_BLA_p5_viability: Viability Assessment in the Tox21 HCT-116 p53 Agonism Beta-lactamase Assay, Phase 5 (AID 2283600)
Procedure, shortened: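 Luciferase-coupled ATP quantitation of cells treated for 16 h (37C, 5% CO2) with test chemicals delivered in DMSO via a 217-fold dilution; 4000 cells/well; reagent incubated 30 min at room temperature before luminescence reading.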

[18] = target: Cellular tumor antigen p53 (Homo sapiens) (UniProt P04637); assay: TOX21_p53_BLA_p4_ratio: Tox21 HCT-116 p53 Agonism Beta-lactamase Assay, Ratio, Phase 4 (AID 2283601)
Procedure, shortened: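 Signal is the blue/green (460nm/530nm) ratio of cleaved versus uncleaved CCF4-AM substrate, read after 2 h substrate loading. Cells were HCT116 carrying the p53-responsive beta-lactamase reporter, dosed 16 h at 37C, 5% CO2; CellTiter-Glo measured in parallel.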

[19] = CCTE_Harrill_HTTr_Viability_MCF7: CCTE's 6-hour Cell Viability Assessment for the High-Throughput Transcriptomics (HTTr) Platform, in MCF-7 cells cultured in DMEM + 10% fetal bovine serum, Harrill Lab (AID 2284010; active = hit-call score of the fitted dose curve at least 0.9, where 1 is the maximum; inactive = score below 0.9)
Procedure, shortened: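 Read-out is propidium iodide gain of signal by high-content imaging, reflecting membrane integrity loss. Measurements are taken 6 h after dosing, eight concentrations per chemical, with DMSO serving as baseline for bidirectional curve fitting.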

[20] = CCTE_Harrill_HTTr_Apoptosis_MCF7: CCTE's 6-hour Apoptosis Assessment for the High-Throughput Transcriptomics (HTTr) Platform, in MCF-7 cells cultured in DMEM + 10% fetal bovine serum, Harrill Lab (AID 2284011; active = hit-call score of the fitted dose curve at least 0.9, where 1 is the maximum; inactive = score below 0.9)
Procedure, shortened: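 MCF-7 cells in DMEM + 10% fetal bovine serum were exposed to chemicals for 6 hours over an eight-point dilution series. Caspase-3/7 activation was imaged by high content imaging with CellEvent Caspase 3/7 Green; bidirectional fitting used DMSO as baseline.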

[21] = CCTE_Harrill_HTTr_CellCount_MCF7: CCTE's Cell Proliferation Assessment for the High-Throughput Transcriptomics (HTTr) Platform, Harrill Lab (AID 2284012);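 note: cells exposed to compound for six hours; intended direction is loss of nuclei count meaning fewer cells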
Procedure, shortened: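 Cell count served as viability reporter: loss of Hoechst-stained nuclei, counted by high content imaging, marks decreased growth or survival. Exposure was 6 h in MCF-7 cells across eight concentrations, with DMSO as baseline.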

Cellular tumor antigen p53 (Homo sapiens), sequence (P04637 whole entry, looked up): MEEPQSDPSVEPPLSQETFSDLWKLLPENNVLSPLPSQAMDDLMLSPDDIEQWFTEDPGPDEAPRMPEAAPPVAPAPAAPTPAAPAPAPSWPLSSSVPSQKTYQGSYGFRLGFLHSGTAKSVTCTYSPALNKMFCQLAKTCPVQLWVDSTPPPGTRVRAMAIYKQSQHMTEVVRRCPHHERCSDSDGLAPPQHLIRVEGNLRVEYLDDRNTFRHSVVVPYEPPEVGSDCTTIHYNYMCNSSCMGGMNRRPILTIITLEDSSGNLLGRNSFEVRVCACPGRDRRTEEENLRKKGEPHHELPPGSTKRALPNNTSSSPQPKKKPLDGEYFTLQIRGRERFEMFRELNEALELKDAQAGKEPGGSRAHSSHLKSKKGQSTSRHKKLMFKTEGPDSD
rat Monoamine Oxidase, MAO-B, Peripheral (MAOBP), Maob (gene 25750), sequence (P19643 whole entry, looked up): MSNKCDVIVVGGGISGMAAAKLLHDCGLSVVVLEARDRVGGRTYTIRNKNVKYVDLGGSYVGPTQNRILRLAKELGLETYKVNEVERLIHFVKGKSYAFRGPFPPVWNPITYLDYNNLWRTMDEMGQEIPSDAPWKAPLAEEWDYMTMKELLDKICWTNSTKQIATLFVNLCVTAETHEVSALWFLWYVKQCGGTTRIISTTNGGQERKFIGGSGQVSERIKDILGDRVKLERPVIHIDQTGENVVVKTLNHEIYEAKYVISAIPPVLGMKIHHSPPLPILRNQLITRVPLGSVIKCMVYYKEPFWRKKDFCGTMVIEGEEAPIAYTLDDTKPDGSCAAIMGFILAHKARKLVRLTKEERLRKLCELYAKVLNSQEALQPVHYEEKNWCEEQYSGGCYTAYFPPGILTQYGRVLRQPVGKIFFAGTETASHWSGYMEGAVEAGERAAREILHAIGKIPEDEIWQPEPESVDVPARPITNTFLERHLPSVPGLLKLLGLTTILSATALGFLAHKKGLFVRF
rat Monoamine Oxidase, MAO-B, Central (MAOBC), Maob (gene 25750), sequence (P19643 whole entry, looked up): as above
rat Oxytocin Receptor (OXT), Oxtr (gene 25342), sequence (P70536 whole entry, looked up): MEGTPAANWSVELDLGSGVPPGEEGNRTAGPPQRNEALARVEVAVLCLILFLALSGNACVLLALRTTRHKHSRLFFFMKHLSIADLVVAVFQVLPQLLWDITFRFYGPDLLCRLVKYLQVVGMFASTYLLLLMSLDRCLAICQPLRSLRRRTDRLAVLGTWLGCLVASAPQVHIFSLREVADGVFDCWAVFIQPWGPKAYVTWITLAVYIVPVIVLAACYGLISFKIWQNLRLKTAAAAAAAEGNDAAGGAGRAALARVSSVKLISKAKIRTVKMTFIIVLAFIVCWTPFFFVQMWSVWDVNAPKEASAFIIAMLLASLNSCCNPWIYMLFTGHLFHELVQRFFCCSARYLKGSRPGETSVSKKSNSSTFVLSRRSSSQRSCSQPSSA
Norway rat Vesicular Monoamine Transporter (VMAT2), neurotransmitter transporter, Slc18a2 (gene 25549), sequence (Q01827 whole entry, looked up): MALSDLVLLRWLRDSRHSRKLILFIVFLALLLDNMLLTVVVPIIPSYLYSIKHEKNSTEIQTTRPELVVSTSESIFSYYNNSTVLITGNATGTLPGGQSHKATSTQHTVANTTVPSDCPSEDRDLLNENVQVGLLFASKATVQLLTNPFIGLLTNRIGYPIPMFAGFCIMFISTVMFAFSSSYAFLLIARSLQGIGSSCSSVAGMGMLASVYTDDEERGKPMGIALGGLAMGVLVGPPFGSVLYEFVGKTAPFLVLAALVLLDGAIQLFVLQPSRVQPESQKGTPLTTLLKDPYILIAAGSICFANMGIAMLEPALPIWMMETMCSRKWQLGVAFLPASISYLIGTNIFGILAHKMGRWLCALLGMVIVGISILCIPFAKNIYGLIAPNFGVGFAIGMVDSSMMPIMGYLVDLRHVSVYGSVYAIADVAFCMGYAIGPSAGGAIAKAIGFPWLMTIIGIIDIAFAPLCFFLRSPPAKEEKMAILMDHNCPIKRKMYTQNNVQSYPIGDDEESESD
bovine Estrogen Receptor (ER), ESR1 (gene 407238), sequence (P49884 whole entry, looked up): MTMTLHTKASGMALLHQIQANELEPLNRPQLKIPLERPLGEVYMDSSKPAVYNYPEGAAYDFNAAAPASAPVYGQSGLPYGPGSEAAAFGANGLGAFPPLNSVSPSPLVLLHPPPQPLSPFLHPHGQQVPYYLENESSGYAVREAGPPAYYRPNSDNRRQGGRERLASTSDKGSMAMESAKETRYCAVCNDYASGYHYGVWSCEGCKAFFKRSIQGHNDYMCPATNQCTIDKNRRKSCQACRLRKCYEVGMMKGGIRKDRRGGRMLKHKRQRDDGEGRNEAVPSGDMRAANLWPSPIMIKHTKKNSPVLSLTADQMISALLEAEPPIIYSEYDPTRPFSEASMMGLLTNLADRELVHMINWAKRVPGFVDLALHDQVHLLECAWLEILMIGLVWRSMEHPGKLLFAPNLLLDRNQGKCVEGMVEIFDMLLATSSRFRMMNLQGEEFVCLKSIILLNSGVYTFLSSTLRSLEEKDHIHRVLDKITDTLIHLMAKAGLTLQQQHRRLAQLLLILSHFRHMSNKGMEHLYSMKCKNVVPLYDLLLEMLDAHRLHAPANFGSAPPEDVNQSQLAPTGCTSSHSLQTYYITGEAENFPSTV
human Neonicotinoid receptor (NNR), CHRNA2 (gene 1135), sequence (Q15822 whole entry, looked up): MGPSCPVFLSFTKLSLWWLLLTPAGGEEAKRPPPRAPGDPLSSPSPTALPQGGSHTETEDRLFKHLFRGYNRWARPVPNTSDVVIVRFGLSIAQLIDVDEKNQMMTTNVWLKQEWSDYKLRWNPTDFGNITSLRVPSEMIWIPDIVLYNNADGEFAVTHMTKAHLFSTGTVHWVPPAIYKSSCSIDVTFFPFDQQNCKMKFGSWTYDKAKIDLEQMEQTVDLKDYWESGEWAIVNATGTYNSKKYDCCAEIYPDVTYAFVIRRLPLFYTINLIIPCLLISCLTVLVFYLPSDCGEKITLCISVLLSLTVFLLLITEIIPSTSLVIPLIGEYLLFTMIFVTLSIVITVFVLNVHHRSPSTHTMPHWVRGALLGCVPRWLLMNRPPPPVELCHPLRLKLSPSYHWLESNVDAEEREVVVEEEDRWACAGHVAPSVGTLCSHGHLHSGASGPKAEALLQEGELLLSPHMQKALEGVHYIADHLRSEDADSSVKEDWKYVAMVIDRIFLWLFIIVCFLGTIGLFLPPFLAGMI
rat Neurotensin Receptor (NTS), Ntsr1 (gene 366274), sequence (P20789 whole entry, looked up): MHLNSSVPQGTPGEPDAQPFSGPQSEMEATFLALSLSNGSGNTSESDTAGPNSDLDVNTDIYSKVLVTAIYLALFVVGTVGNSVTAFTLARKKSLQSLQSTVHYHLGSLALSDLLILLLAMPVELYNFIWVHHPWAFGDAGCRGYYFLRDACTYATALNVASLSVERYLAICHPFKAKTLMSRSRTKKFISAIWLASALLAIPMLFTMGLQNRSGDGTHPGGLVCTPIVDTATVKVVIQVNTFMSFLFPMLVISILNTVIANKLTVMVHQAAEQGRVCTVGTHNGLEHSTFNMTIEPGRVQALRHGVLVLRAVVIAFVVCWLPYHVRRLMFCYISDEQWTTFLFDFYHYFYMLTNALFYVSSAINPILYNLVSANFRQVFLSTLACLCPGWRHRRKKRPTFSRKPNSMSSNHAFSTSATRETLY
Estrogen receptor (Homo sapiens), sequence (P03372 whole entry, looked up): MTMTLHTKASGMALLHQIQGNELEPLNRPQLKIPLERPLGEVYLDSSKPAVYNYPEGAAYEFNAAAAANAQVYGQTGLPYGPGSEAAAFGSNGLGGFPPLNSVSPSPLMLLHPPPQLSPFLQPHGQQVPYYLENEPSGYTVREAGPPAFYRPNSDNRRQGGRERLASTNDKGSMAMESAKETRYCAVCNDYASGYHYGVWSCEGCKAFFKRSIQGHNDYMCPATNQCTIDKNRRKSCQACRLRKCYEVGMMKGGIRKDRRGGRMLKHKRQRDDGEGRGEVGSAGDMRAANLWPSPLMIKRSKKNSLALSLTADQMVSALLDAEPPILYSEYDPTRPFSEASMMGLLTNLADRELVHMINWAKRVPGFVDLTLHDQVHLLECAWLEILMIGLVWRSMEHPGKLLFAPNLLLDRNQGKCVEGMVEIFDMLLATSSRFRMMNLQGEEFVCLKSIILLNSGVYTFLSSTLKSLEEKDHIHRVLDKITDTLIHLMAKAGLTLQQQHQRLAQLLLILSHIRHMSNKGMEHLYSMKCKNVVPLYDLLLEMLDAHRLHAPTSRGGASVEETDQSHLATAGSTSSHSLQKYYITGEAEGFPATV

C=CN1CCCC1=O
outcome [1]: inactive

CCC(C)(C)C1CCC(O)CC1 (configuration not stated)
outcome [1]: inactive

c1ccc2ncccc2c1
outcome [1]: inactive

O=C1c2ccccc2C(=O)N1CCc1noc(-c2ccc(CN3CCCCCC3)s2)n1
AC50 [1]: 12.5 µM (active) | AC50 [2]: 11.4 µM (active) | AC50 [3]: 2.87 µM (active)

O=C(NS(=O)(=O)/C=C/c1cccs1)c1ccc(F)cc1Br
outcome [1]: inactive | outcome [2]: inactive

CCCCCC(C)OC(=O)COc1ccc(Cl)c2cccnc12 (configuration not stated)
outcome [1]: inactive

Cc1ccc(C)c(C)c1
outcome [1]: inactive

CCCC[C@H]1CN(CC2CCOCC2)C(=O)OC12CCN(C1(C)CCN(C(=O)c3c(C)ncnc3C)CC1)CC2
outcome [2]: inactive

Cc1occc1C(=O)Nc1ccc(C(=O)N2CCC(F)(F)/C(=C\C(=O)N3CCC(N4CCCCC4)CC3)c3ccccc32)cc1
AC50 [2]: 9.05 µM (active) | AC50 [4]: 0.119 µM (active) | AC50 [3]: 5.73 µM (active)

O=C(N[C@@H](Cc1ccccc1)[C@@H](O)C(=O)N1C[C@@H](O)[C@@H](O)C1)c1cc2cc(Cl)ccc2[nH]1
outcome [1]: inactive

CC(C)(O)c1ccc(CNC(=O)c2cccnc2Oc2ccc3nonc3c2)cc1
outcome [2]: inactive

CC1=C(/C=C/C(C)=C/C=C/C(C)=C/C(=O)O)C(C)(C)CCC1
outcome [2]: inactive

CCCOC(=O)NCCCN(C)C
outcome [5]: inactive | AC50 [6]: 7.3 µM (active)

CCCN(CCC)c1c([N+](=O)[O-])cc(C(F)(F)F)c(N)c1[N+](=O)[O-]
outcome [5]: inactive | outcome [4]: inactive

CCOC(=O)C(C)Oc1ccc(Oc2nc3ccc(Cl)cc3o2)cc1 (configuration not stated)
outcome [1]: inactive | AC50 [2]: 29.9 µM (active) | outcome [7]: inactive

Cc1ccc([N+](=O)[O-])cc1N
AC50 [1]: 14.7 µM (active) | AC50 [2]: 26.1 µM (active)

CCc1ccc(CCOc2ccc(CC3SC(=O)NC3=O)cc2)nc1 (configuration not stated)
AC50 [1]: 6 µM (active)

OCC(CO)(CBr)CBr
outcome [2]: inactive

COC(=O)c1ccccc1C(=O)O
outcome [8]: inactive

N#Cc1sc2c(=O)c3ccccc3c(=O)c=2sc1C#N
AC50 [9]: 9.58 µM (active) | AC50 [10]: 10.3 µM (active) | AC50 [11]: 14.9 µM (active) | AC50 [12]: 0.333 µM (active) | AC50 [13]: 25.2 µM (active) | AC50 [14]: 52.2 µM (active) | AC50 [15]: 8.76 µM (active) | AC50 [16]: 0.347 µM (active) | AC50 [17]: 7.3 µM (active) | AC50 [18]: 6.18 µM (active) | AC50 [19]: 11.1 µM (active) | outcome [20]: inactive | outcome [21]: inactive
